Here are results for 74 compounds from PubChem BioAssay AID1246 (Columbia University Molecular Screening Center, 2008).

Each structure is given as a SMILES string. The campaign covered roughly 120,000 compounds. About 840 (0.7%) were called active. This excerpt belongs to a sample that is enriched for actives. A number with no mark means an inactive call.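 How the source made its calls: active means inhibition above the batch mean plus 3 SD, and confirmed as a hit on visual image review (cut at about 43% in these data); inconclusive means passes the inhibition cutoff but fails visual image review; inactive means the rest.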

The nature of this assay: E-selectin induction blockers in HUVEC – imaging, immunofluorescence, high content, primary screen (AID 1246).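 Further: 0% = TNF-stimulated DMSO wells and 100% = unstimulated control wells.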 The note with it: HUVEC TNFa-induced E-selectin immunofluorescence, at 2 µM, hits give high values.
One may read the inhibition as the relative decrease from the control value, in per cent. Take `CCC(C)NC(=O)/C=C/c1ccc(S(=O)(=O)NCc2ccco2)cc1` (centres undefined): the inhibition is 1.55%.
To `Cc1cc(C)cc(OCC(=O)Nc2ccc(S(=O)(=O)Nc3ccccn3)cc2)c1` belongs -36.2%; to `Cc1ccc(NC(=O)c2oc3ccccc3c2C)c([N+](=O)[O-])c1`, 7.01%.
As for `CCC(=O)Nc1cccc(NC(=O)CSc2nnc(-c3ccc(NS(C)(=O)=O)cc3)n2C)c1`, the inhibition is 64.3% (active).
As for `CCCC(C)C(=O)NCc1ccncc1` (centres undefined), the inhibition is 0.76%.
For the compound `Cc1ccc(C(=O)NC(=S)Nc2ccc(N3CCOCC3)cc2)cc1`, the inhibition was 2.01%.
Next, `O=C(NCC1CCCO1)C1CCN(C2CCN(C(=O)C3CCCCC3)CC2)CC1` (centres undefined): 13%; `O=c1cc(O)c(-c2cccc(C(F)(F)F)c2)c(Cl)[nH]1`: 14.3%; `CC(=O)c1ccc(N=C2SCCCN2C(=O)C2CCCCC2)cc1`: 7.89%.
To `Cc1ccc(NC(=O)COc2ccc(-n3ccnc3)cc2)cc1Cl` belongs 73% (active); to `COc1ccc(OCC(=O)Nc2ccc(N3CCC(C)CC3)cc2)cc1`, -61.5%.
To `COc1ccc(NC(=O)/C(Cl)=C(/Cl)S(=O)Cc2ccc(C)cc2)cn1` (centres undefined) belongs 27.8%; to `Cc1ccc(-n2c(C)cc(C(=O)CN3C(=O)C(=O)N(C4CCCC4)C3=O)c2C)cc1`, -16.5%; to `COc1ccc2c(c1OC)C(=O)OC2Nc1nc(-c2ccccc2)cs1` (centres undefined), 36.5%.
For the compound `Brc1cc(/C=N/n2cnnc2)oc1Br`, the inhibition was -13.4%.
To `Cc1cc(N2CCN(C)CC2)nc2ccc(NC(=S)N3CCOCC3)cc12` belongs 19.6%; to `CCC(C)(C)NC(=O)CN(C(=O)C(=O)Nc1ccc2c(c1)OCCO2)C(C)(C)CC`, -8.58%; to `COc1ccc(C2CC(=O)n3c(nc4ccccc43)S2)cc1OC` (centres undefined), -0.21%.
To `Fc1ccccc1Cn1cnc(NC(=S)NCCc2ccccc2)n1` belongs -14.1%; to `CC1COc2ccccc2N1S(=O)(=O)c1ccccc1` (centres undefined), 10%; to `CCN(C(=O)CN1CCN(Cc2ccccc2)CC1)c1c(N)n(Cc2ccccc2)c(=O)[nH]c1=O`, -54.5%.
In the case of `Cn1nc(-c2ccccc2)c(CO)c1Sc1ccccc1`, the inhibition is -21.3%.
On to `COc1cccc(OCC(=O)NNC(=O)c2cnccn2)c1`, for which the inhibition is -0.48%.
To `CC1CC(C)CN(S(=O)(=O)c2ccc(C(=O)NN3CCOCC3)cc2)C1` (centres undefined) belongs -4.78%.
Consider `Cc1cc(C)n2nc(SCC(N)=O)nc2n1`, for which the inhibition was -29.9%.
Next, `Cc1c(Br)c([N+](=O)[O-])nn1CC(=O)N1CCN(Cc2ccccc2)CC1`: 8.51%.
To `CCCOc1ccc(C(=O)NCCc2ccccc2)cc1` belongs -42.2%.
`Cc1cc(NC(=O)CCC(=O)N(CC(=O)NCC2CCCO2)c2ccccc2C)no1` (centres undefined): the inhibition is 66.4% (active).
As for `COC(=O)c1c(C(=O)OC)c(-c2cccc(C)c2)n2c1CS(=O)C2` (centres undefined), the inhibition was 58.3%.
To `CCOC(=O)COc1ccc([N+](=O)[O-])cc1` belongs 7.8%; to `O=S(=O)(c1ccc2c(c1)OCCO2)N1CCc2ccccc21`, 27.9%; to `N/C(Cc1ccc([N+](=O)[O-])cc1)=N\OC(=O)COc1ccc2ccccc2c1`, 62.5% (active).
To `CCN(CC)S(=O)(=O)c1ccc(N(C)CCc2ccc(OC)c(OC)c2)nc1` belongs 0.93%.
In the case of `COc1ccc(C2N=C(N)N=C(N)N2c2ccccc2)cc1OC` (centres undefined), the inhibition is 62.9% (active).
For the compound `O=S(=O)(NCCNS(=O)(=O)c1ccccc1)c1ccccc1`, the inhibition was -9.47%.
For the compound `O=C(O)CCn1c(SCc2cc(=O)n3ccccc3n2)nc2ccsc2c1=O`, the inhibition was 7.79%.
With `O=C(c1c(Cl)nc2sccn12)N1CCCc2ccccc21`, the inhibition is 79% (active).
Next, `COc1ccc(F)c(-c2nc(CN3CCC(c4ccccc4)CC3)c(C)o2)c1`: -28.7%.
Regarding `CCc1ccc(NC(=O)Cn2nc(C)c([N+](=O)[O-])c2C)cc1`, the inhibition is 24.3%.
Next, `CC(=O)N1CCN(S(=O)(=O)c2c(F)cc(F)c(Cl)c2F)CC1`: -26.7%; `Cc1cc(C)nc(/N=C2\NC(=O)CC(C(=O)O)N2c2ccc(Cl)cc2Cl)n1` (centres undefined): 48.5% (active); `O=C1CCC(=O)N1c1ccc(NCCc2ccccc2F)c([N+](=O)[O-])c1`: -8.93%.
Next, `Cc1cc(OC(=O)c2ccccc2)c([N+](=O)[O-])c(=O)[nH]1`: -11.2%.
Next, `CCNC(=S)NNC(=O)C1CCN(Cc2ccccc2)CC1`: -1.82%; `CCC(C)CN1CCC(CO)(Cc2ccccc2Cl)CC1` (centres undefined): -16.5%.
`O=S(=O)(/N=C(/Nc1ccccn1)c1ccccc1)c1ccc(Cl)cc1`: the inhibition was -19.7%.
To `O=[n+]1c2c(n([O-])c3cc(Br)ccc31)CCC2` belongs 8.3%; to `CSc1ncccc1C(=O)N1CCCC(CCC(=O)NCc2ccccc2F)C1` (centres undefined), -22.4%.
Consider `COCCN(C(=O)CCC(=O)Nc1nccs1)C(C(=O)NC(C)(C)C)c1ccc(Cl)cc1` (centres undefined), for which the inhibition was 19.2%.
To `COc1ccccc1CNC(=O)c1cc(=O)c2ccccc2o1` belongs 6.95%; to `COc1ccc(-c2nnn(Cc3nc(N)nc(N4CCCCC4)n3)n2)cc1`, -40.4%.
As to `CSc1nc(C)cc(SC(C(C)=O)C(=O)Nc2ccccc2)n1` (centres undefined), the inhibition is -11.9%.
To `CN(CC(=O)Nc1ccccc1F)CC(=O)Nc1ccccc1Br` belongs -9.64%; to `O=C(COC(=O)c1ccco1)NCc1ccc(Cl)cc1`, -1.29%.
Next, `Cc1ccc(N2CCN(/N=C/c3cccs3)CC2)cc1`: 58.4% (active); `Cc1cc(C)n2nc(C(=O)N3CCN(Cc4ccc5c(c4)OCO5)CC3)nc2n1`: -35.2%.
Regarding `O=C1c2ccccc2NC(c2ccccn2)N1NS(=O)(=O)c1ccccc1` (centres undefined), the inhibition was 12.1%.
To `O=C(Cn1nnc2ccccc2c1=O)NCc1ccc(Cl)cc1` belongs -24.9%.
On to `O=C(N/N=C/c1cc2c(cc1Br)OCO2)C1COc2ccccc2O1` (centres undefined), for which the inhibition is -17.4%.
`CS(=O)(=O)n1nc(-c2ccco2)nc1N`: the inhibition is -27.1%.
To `O=C(NCc1nnc(SCC(=O)N2CCCc3ccccc32)o1)c1ccccc1F` belongs -38.5%; to `CCN(CC)c1ccc2c(Nc3ccccc3)c(C=O)c(=O)oc2c1`, -20.2%; to `O=c1[nH]c2cccnc2n(CCNc2ncc(C(F)(F)F)cc2Cl)c1=O`, -0.32%.
Next, `Cc1occc1C(=O)N1CCCc2ccccc21`: 19.4%; `CCN1C(=O)/C(=c2\s/c(=C3\Sc4ccccc4N3C)c(=O)n2C)N(C)C1=S`: -4.14%.
For `COc1cc(C=O)c(Br)cc1OCC(=O)NCc1ccccc1`, the inhibition was -19%.
To `CN(C)CC(C)(C)CNC(=O)c1cc(Br)cc(Br)c1O` belongs 0.11%; to `Cc1cccc(C)c1NC(=O)C1CCCN1C(=O)OC(C)(C)C` (centres undefined), -33.1%.
Regarding `Cn1c(=O)cc(OCCCC(=O)N2CCN(Cc3ccc4c(c3)OCO4)CC2)c2ccccc21`, the inhibition is 52.1% (active).
Take `O=C(CC12CC3CC(CC(C3)C1)C2)NCc1ccco1`: the inhibition was 23.1%.
To `CC(=O)Oc1cccc(N2C(=O)C3CC=C(Cl)CC3C2=O)c1` (centres undefined) belongs 64.7% (active); to `N/C(Cc1ccc([N+](=O)[O-])cc1)=N\OC(=O)C1CCCCC1`, -1.96%.
To `COc1cc(/C=N/Nc2ccc(C)cc2)cc(Br)c1O` belongs -4.64%; to `COc1ccc(NC(=O)c2ccc(OC)cc2)cc1`, -30.5%.
